Assay outcomes: PubChem, several laboratories
ALR inh – blocks human ALR sulfhydryl oxidase activity | P55789 | purified ALR, DTT oxidation, H2O2 HRP-luminol luminescence | inhibition, % (no concentration beside the values) | 290,000 compounds, 3.8% hits;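 active = mean replicate inhibition above about 79%, with every replicate also reaching it, limit read from the data; inconclusive = only one of the two criteria met; inactive = mean below limit and not every replicate reaching it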
Target sequence (P55789 whole entry, looked up): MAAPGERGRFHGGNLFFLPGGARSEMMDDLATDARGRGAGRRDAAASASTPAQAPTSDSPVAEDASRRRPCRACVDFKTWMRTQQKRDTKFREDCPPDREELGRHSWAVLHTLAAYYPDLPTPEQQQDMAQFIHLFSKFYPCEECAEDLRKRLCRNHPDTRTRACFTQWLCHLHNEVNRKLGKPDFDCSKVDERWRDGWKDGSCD
M18AAP inhibitor – blocks P. falciparum M18 aspartyl aminopeptidase. recombinant PfM18AAP, H-Glu-NHMec fluorogenic cleavage. inhibition, % at 7.35 µM. 290,000 compounds, 1.2% hits. AID 1822;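 active = inhibition above the campaign mean inhibition over all tested compounds plus 3 SD, cut at about 28% in these data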
JMJD2C inh – inhibitors of human GASC-1 (JMJD2C) demethylase; inhibition, % at 2.35 µM; Q9H3R0; GST-JMJD2C(1-420) H3K9me3 demethylation, DELFIA europium; 330,000 compounds, 0.069% hits;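 active = more than half of a compound's replicate wells show inhibition beyond 50%, single wells judged on their own value; inconclusive = some, but no more than half, of replicates pass 50% inhibition; inactive = no replicate passes 50% inhibition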;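 note: signal counts dimethyl H3K9 product captured on neutravidin plate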
Target sequence (Q9H3R0 1-420 limits assumed): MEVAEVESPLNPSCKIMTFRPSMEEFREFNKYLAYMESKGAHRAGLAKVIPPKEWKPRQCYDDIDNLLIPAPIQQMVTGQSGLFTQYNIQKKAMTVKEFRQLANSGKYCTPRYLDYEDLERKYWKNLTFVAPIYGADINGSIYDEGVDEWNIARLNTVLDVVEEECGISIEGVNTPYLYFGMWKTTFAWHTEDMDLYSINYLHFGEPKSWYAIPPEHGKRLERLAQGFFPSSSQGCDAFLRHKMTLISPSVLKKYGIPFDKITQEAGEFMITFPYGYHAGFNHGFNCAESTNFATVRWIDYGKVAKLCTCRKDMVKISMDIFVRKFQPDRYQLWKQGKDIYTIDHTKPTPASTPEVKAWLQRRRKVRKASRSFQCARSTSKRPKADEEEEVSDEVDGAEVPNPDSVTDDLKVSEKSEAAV
Exocytosis inh – blocks lytic granule exocytosis | TALL-104 LAMP-1 surface exposure, flow cytometry; cells stimulated with thapsigargin and PMA | inhibition, % at 10 µM | 360,000 compounds, 0.66% hits;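 active = inhibition above about 55%, limit read from the data; inconclusive = no clear call, values can overlap the other calls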
MIN6 prolif – induces beta-cell replication in MIN6 cells | MIN6 cells proliferation, ATPlite luminescence, 48 h; cells starved in 0.2% serum; 100% = growth in 10% serum | proliferation, % at 10 µM | 330,000 compounds, 0.29% hits;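 active = compounds whose signal lies at least 3.5 SD above the mean of all wells on their plate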
SMARCA2 activ – activators of SMARCA2 function; MG213 cells, MMTV-luciferase reporter, dexamethasone, overnight; activation, % at 9.1 µM; 370,000 compounds, 1% hits; AID 652017; in the data active = activation above about 7.8%
Of the large screens only hits and unclear results are named; the others gave an inactive call. Hits are enriched below; roughly 5.4% of the tested compounds scored in any of these assays.

O=C1CC(c2ccc(O)c(O)c2)Oc2cc(O)cc(O)c21 (configuration not stated)	ALR inh 99 (no result: M18AAP inhibitor)
Cn1c(/N=C/c2c(O)ccc3ccccc23)nc2ccccc21	ALR inh 91 (no result: MIN6 prolif)
CN(C)c1ccc(/C=N/NC(=O)CCCCCNC(=O)c2ccccc2)cc1	none (no result: ALR inh)
CC1CCN(C(=S)c2ccccc2O)CC1	none
O=C(Nc1ccc(SC(F)F)cc1)C1CC(=O)N(Cc2ccccc2)C1 (configuration not stated)	ALR inh 94.8
Cc1cc2c(c(=O)o1)[C@@]1(C(=O)N(C)c3ccccc31)C1=C(CC(C)(C)OC1=O)O2	none (no result: ALR inh, M18AAP inhibitor, JMJD2C inh, Exocytosis inh, MIN6 prolif)
COC(=O)[C@]12C=CCN1[C@H](c1ccc(C(F)(F)F)cc1)c1c(c3ccccc3n1S(=O)(=O)c1ccc(C)cc1)C2	none (no result: ALR inh, M18AAP inhibitor, JMJD2C inh, Exocytosis inh, MIN6 prolif)
COc1ccc(C(=O)NNS(=O)(=O)c2ccc(OC)cc2)cc1	ALR inh 87
O=C(CSc1nnc(COc2ccccc2)n1-c1ccccc1)Nc1ccc2c(c1)OCO2	none (no result: ALR inh, M18AAP inhibitor, JMJD2C inh, Exocytosis inh, MIN6 prolif)
CCCCCCc1c[nH]c2ccc(O)c(-c3ccccc3)c12	none (no result: ALR inh, M18AAP inhibitor, JMJD2C inh, Exocytosis inh, MIN6 prolif)
O=C(NC(CC(=O)N1CCN(c2ccccc2O)CC1)c1ccccc1)c1ccccc1Cl (configuration not stated)	ALR inh 99.4 (no result: M18AAP inhibitor)
CC1=C/C(=N\OC(=O)/C=C/c2ccccc2)C(C)=CC1=O	ALR inh 95
COc1ccc(CN(CCN2CCOCC2)C(=O)c2cc(Cl)ccc2F)cc1OC	none (no result: ALR inh, M18AAP inhibitor, JMJD2C inh, Exocytosis inh, MIN6 prolif)
COCCn1c(SCC(=O)Nc2cccc(F)c2)nc2c([nH]c3ccccc32)c1=O	none
O=C(CSc1nnc(-c2ccncc2)n1-c1ccc(Cl)cc1)c1ccc(Cl)c(Cl)c1	none (no result: ALR inh, M18AAP inhibitor, JMJD2C inh, Exocytosis inh, MIN6 prolif)
Cc1cccn2cc(-c3cccc(S(=O)(=O)N4CCOCC4)c3)nc12	ALR inh 96.4
O=C1CC(c2ccc(O)cc2)Oc2cc(O)cc(O)c21 (configuration not stated)	ALR inh 99
COc1ccccc1Cc1c(C2CCCCC2)nc2c(C)cc(Br)cn12	none (no result: ALR inh, M18AAP inhibitor, JMJD2C inh, Exocytosis inh, MIN6 prolif)
CN(C)c1ccc(C(C(=O)NCC2CCCO2)N(Cc2ccccc2)C(=O)c2snc(C(N)=O)c2N)cc1 (configuration not stated)	MIN6 prolif 8.8 (no result: ALR inh)
Clc1ncnc2scc(-c3ccccc3)c12	none
Cc1cccc(NC(=S)NNC(=O)c2ccc(O)cc2O)c1C	ALR inh 98.8, M18AAP inhibitor 29.1
O=[N+]([O-])c1ccc(N2CCN(c3ccccc3Cl)CC2)cn1	M18AAP inhibitor 32
COc1cccc(-c2nc(CS(=O)CC(=O)NCc3ccccc3)c(C)o2)c1 (configuration not stated)	ALR inh 100
O=C(Nc1cccc(F)c1)c1cccnc1N1CCOCC1	ALR inh 85.4
CCCCN(C)C(=O)c1ccc(Nc2nc(C(N)COCc3ccccc3)cs2)nc1 (configuration not stated)	none (no result: ALR inh, M18AAP inhibitor, JMJD2C inh, MIN6 prolif)
CCCC(c1nnnn1Cc1ccco1)N1CCN(c2ccccc2)CC1 (configuration not stated)	ALR inh 88
Cn1cnnc1SCC(=O)Nc1ccc(N2CCCCC2)cc1	ALR inh 98.7 (no result: M18AAP inhibitor)
COc1ccc(Cn2nnnc2CN(Cc2cc3cc(C)ccc3[nH]c2=O)C2CCCC2)cc1	none
CCOCC(=O)NC(=O)N1C[C@H]2CON(C)[C@H]2C[C@H]1c1ccc(OC)cc1	none (no result: ALR inh, M18AAP inhibitor, JMJD2C inh, Exocytosis inh, MIN6 prolif)
CN(C)CCN(Cc1cc2cc3c(cc2[nH]c1=O)OCO3)C(=S)NCC1CCCO1 (configuration not stated)	none
CCn1c(SCC(=O)Nc2nnc(C)s2)nnc1-c1ccncc1	none
Cc1ccc(OCc2csc(N)n2)cc1	none
COc1cc(/C=C/C(=O)/C=C(O)/C=C/c2ccc(O)c(OC)c2)ccc1O	Exocytosis inh 69 (no result: M18AAP inhibitor)
COC(=O)Cc1[nH]nc2c1C(c1cc(OC)c(OC)c(OC)c1)C(C#N)=C(N)O2 (configuration not stated)	none (no result: ALR inh)
COc1ccccc1CNC(=O)CSC1=NCCS1	ALR inh 99
COc1ccc(-c2nnc(-c3ccc(N)cc3)o2)cc1	none
O=C(C1CCCC1)N1CCCC(Nc2ccccc2)C1 (configuration not stated)	ALR inh 99.1
CC(C(=O)Nc1ccc(O)cc1)c1cccc(C(=O)c2ccccc2)c1 (configuration not stated)	ALR inh 99
Cc1occc1C(=O)N/N=C/C=C/c1ccccc1	SMARCA2 activ 7.9
COc1ccc(CNc2ccc(Cl)cc2)cc1Cn1ccnc1	none (no result: ALR inh)
CC(CCN1CCC(C(O)(c2ccccc2)c2ccccc2)CC1)Oc1cccc(F)c1 (configuration not stated)	none (no result: ALR inh, M18AAP inhibitor, JMJD2C inh, Exocytosis inh, MIN6 prolif)
COc1ccc(NC(=O)CSc2nc3[nH]c(=O)cc(O)c3s2)cc1OC	ALR inh 99 (no result: M18AAP inhibitor)
Cn1cc(C(=O)N/N=C/c2c(O)ccc3ccccc23)ccc1=O	none
CCc1cc(=O)[nH]c(SCc2cccnc2)n1	ALR inh 98.3 (no result: SMARCA2 activ)
O=C(NNc1ccccc1)C(=O)NNS(=O)(=O)c1ccc(CCCl)cc1	ALR inh 98.5
Oc1ccc(C=Nc2ccccc2-c2nc3ccccc3[nH]2)c(O)c1	ALR inh 82
CC(NCc1ccco1)C(=O)N1CCN(c2cccc(C(F)(F)F)c2)CC1 (configuration not stated)	none (no result: ALR inh, M18AAP inhibitor, JMJD2C inh, Exocytosis inh, MIN6 prolif)
O=C(N[C@H](C(=O)N1CCC[C@H]1C(=O)NC1CCCC1)C1CCCCC1)c1nccs1	none (no result: ALR inh, M18AAP inhibitor, JMJD2C inh, Exocytosis inh, MIN6 prolif)
CC(=O)CC[C@@H]1CC[C@]2(CCCN(C(=O)c3ccccc3)C2)O1	none (no result: ALR inh, M18AAP inhibitor, JMJD2C inh, Exocytosis inh, MIN6 prolif)
Cc1ccc(C2=NN(C(=O)CCl)C(c3cccs3)C2)o1 (configuration not stated)	ALR inh 97.6
C#CCN1C(=O)[C@]2(OCCC=C[C@H]2C)c2ccccc21	none (no result: ALR inh, M18AAP inhibitor, JMJD2C inh, Exocytosis inh, MIN6 prolif)
NC(=O)c1cc2cc(Cl)ccc2oc1=Nc1cccc(C(F)(F)F)c1	ALR inh 90.8
CCN(CC)c1ccc(CNc2nc3ccccc3n2CC)cc1	ALR inh 99
O=C1CCc2cc(S(=O)(=O)NC(C(=O)NCc3cccnc3)c3ccccc3)ccc2N1 (configuration not stated)	none (no result: ALR inh, JMJD2C inh)
O=C(CSc1nc(O)cc(=O)n1-c1ccccc1)NC1CCCCC1	none
COc1cccc(N2CCN(CC(=O)NCc3cccs3)CC2)c1	ALR inh 98.6
COc1ccc(S[C@]2(C(=O)N3CCN(c4ncccn4)CC3)CC(=O)N(c3ccc(Cl)cc3)[C@@H]2c2ccc(OC)cc2)cc1	none (no result: ALR inh, M18AAP inhibitor, JMJD2C inh, Exocytosis inh, MIN6 prolif)
Cc1ccc(C(=O)C2CCN(CC(=O)N3CCOCC3)CC2)cc1	none (no result: ALR inh, M18AAP inhibitor, JMJD2C inh, Exocytosis inh, MIN6 prolif)
COc1ccc(-c2n[nH]c(=S)n2CC(C)C)cc1	ALR inh 88.0
C=CCn1c(CSc2nnc(-c3ccccc3)n2C)n[nH]c1=S	ALR inh 83
COC(=O)C(N)Cc1ccc(O)cc1 (configuration not stated)	none
